Results published in PubChem BioAssay AID1159580 (chemical genetic matrix, 2015).
Hit rate of the full screen: of about 5,500 compounds, about 2,000 (36%) were called active. Roughly 18% stayed inconclusive and do not appear here. Cut-off read from the data, not from the text of the source: active = normalized growth mostly below about 0.91 (no sharp cut-off); inconclusive = no clear call, values can overlap the other calls; inactive = mostly above about 0.92. Some of the results follow.

Assay: chemical genetic growth profiling, strain panel (AID 1159580);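 note: tested at 20 µM; growth read once vehicle control cultures reached saturation at 30 °C; 1 = growth at the plate median or of vehicle wells; lower values mean less growth of the strain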
Conditions: S. cerevisiae deletion strains, growth OD

Measured: normalized growth

Nc1ccc(N2C(=O)c3ccccc3C2=O)c(Cl)c1
inactive: locus YAL040C, strain CLN3, active compounds read low 1.06 | locus YCL061C, strain MRC1 (second series), active compounds read low 1.01 | locus YER002W, strain NOP16, active compounds read low 0.974 | locus YGR078C, strain PAC10, active compounds read low 0.98 | locus YJR075W, strain HOC1, active compounds read low 1 | locus YNL153C, strain GIM3, active compounds read low 0.995 | locus YNL175C, strain NOP13, active compounds read low 0.958 | locus YNL197C, strain WHI3, active compounds read low 0.935 | locus YNL224C, strain SQS1, active compounds read low 0.94 | locus YNL322C, strain KRE1, active compounds read low 0.986 | locus YOR083W, strain WHI5 (second series), active compounds read low 1.02
